Consider 38 molecules from PubChem BioAssay (NCI).

Where “and” joins values, the source holds several entries; their conditions need not be identical. Equal values may be shown once. The panel holds about 83,000 compounds, 20% with a hit somewhere; the sample as a whole holds those more often.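 Activity criterion: percent growth below 10, measured after cells in 96-well plates were exposed to a single compound concentration for 48 hours.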 A number with no mark means an inactive call. Calls of active or inactive are those of the source.

One test concerns NCI-H23 lung. In words: NCI-60 one-dose screen, 48 h (100 = growth as untreated, 0 = no growth, -100 = all killed). Conditions: 2.5 µM. Here is the method: Growth inhibition of the NCI-H23 human Non-Small Cell Lung tumor cell line is measured as a screen for anti-cancer activity. Cells are grown in 96 well plates and exposed to the test compound for 48 hours. Compounds are tested at a single concentration, which is 10^-5 M for most compounds. The reported endpoint is percent growth (GI% or GIPRCNT), where numbers from 0 - 100% represent growth inhibition, and numbers from -100% - 0 represent cell death. For example, a value of 40 represents 60% growth inhibition. A value of 0 means no net growth occurred over the course of the experiment. A value of -40 indicates 40% of cells at the beginning of the experiment died by the end of the experiment. A value of -100 means all cells are dead at the end of the experiment.
NCI-60 Human Tumor Cell Lines Screen was performed using the standard one-dose NCI protocol, which is described in more detail at https://dtp.cancer.gov/discovery_development/nci-60/default.htm.
Compounds with GIPRCNT values below 10 were considered active. Activity score was based on GIPRCNT using the following formula: […]
Score is 0 for GIPRCNT values of 100 or above, 50 for GIPRCNT values of 0, and 100 for GIPRCNT values of -100.
Consider `COc1cc(NS(C)(=O)=O)ccc1Nc1c2ccccc2nc2ccccc12`, for which the growth was 8.63% (active).

The same test, now with this note: 10 µM.
Take `O=C(Nc1cccc(Br)c1)Oc1cccc2cccnc12`: the growth was 106%. With `COc1cc(NS(C)(=O)=O)ccc1Nc1c2ccccc2nc2ccccc12`, the growth is -3.53% (active) [middle of 4 runs].

Still in this test, the particulars now being: 10 µM unless noted.
On to `C[n+]1c(/C=C/c2ccc([N+](=O)[O-])cc2)ccc2ccccc21`, for which the growth is 90.4%. With `CCCCCCCCCCCCCCCCCCOP(=O)([O-])OC1CC[N+](C)(C)CC1`, the growth is 76.2% and 60.8%. Take `COC(=O)c1nc(=S)[nH]c(C(=O)OC)c1C(=O)c1ccc2ccccc2c1`: the growth is 97.9%.

Turning to `N#CSCc1ccc(Cl)c(CSC#N)c1`, the growth was 40.4%. As for `Oc1c(Br)c(Br)c(O)c(Br)c1Br`, the growth is 92.5%. Turning to `Cc1ccc2nc(C[n+]3ccc4ccccc4c3)ccc2c1`, the growth is 42%. As to `O=C1C2=C(Nc3cc([N+](=O)[O-])ccc3N2)OC1c1c2ccccc2cc2ccccc12` (stereo not given), the growth was 51.7%. On to `NC(=O)/C=C/C(=O)c1c(Cl)cccc1Cl`, for which the growth was -79.1% (active). Take `CCOC(=O)/C=C/c1ccc([N+](=O)[O-])o1`: the growth is 73.7%.

Take `O=C(O)c1ccc2c3c(ncnc13)-c1ccccc1C2=O`: the growth is -76.7% (active). On the same count and under the same terms, next, `N#CC1C(=O)SC2c3ccccc3C(=O)c3ccccc3C12` (stereo not given): 104%; `CC(=O)Nc1cccc2cc(O)ccc12`: 99% and 101% and 103%; `CN1c2ccccc2C(C)(C)C12C=Cc1cc(O)ccc1O2` (stereo not given): 52.3%.

As for `CCN(CC)CCOc1ccc(-c2nc3cc(Cl)ccc3s2)cc1`, the growth is -53.6% (active). Turning to `COC(=O)c1nc(=S)[nH]c(C(=O)OC)c1C(=O)c1ccccn1`, the growth is 45.8%. `CCC1OC(OC)C=CC1=O` (stereo not given): the growth is 106%.

Regarding `O=C(Nc1cccc(Br)c1)Oc1ccc(Cl)c2cccnc12`, the growth is -8.8% [100 µM] (active). Take `O=C1OCc2cccc3cccc1c23`: the growth is 101%. Same read-out and setting: with `CCCCCC(CCCCC)C(=O)O` the figure was 114%. As to `CC1=CC(O)C2CC1C2(C)C` (stereo not given), the growth was 112% and 110%. As to `C=C(Cl)C(=NC(C)(C)C)Nc1ccccc1C`, the growth was 98.8%. Turning to `N[C@H](C(=O)O)[C@@H]1CC(Cl)=NO1`, the growth was 22.8% [20 µM].

For `O=C1N[C@H]2[C@H](CS[C@H]2CCCCC(=O)N(CCP(c2ccccc2)c2ccccc2)CCP(c2ccccc2)c2ccccc2)N1`, the growth is 67.8%. Consider `N#CSCc1c(Cl)cccc1Cl`, for which the growth was 34.7%.

Consider `CN=C(N)N/N=C(\C)c1ccc2c(c1)Cc1cc(/C(C)=N/NC(N)=NC)ccc1-2`, for which the growth was -56.6% (active).

Turning to `Oc1c(Cl)c2ccccc2c2ccccc12`, the growth was 103%. With `Cn1c2c(c3ccccc31)CCN1C[C@@H]3CCCC[C@H]3C[C@@H]21`, the growth was 14.4%. On the same count and under the same terms, next, `CCC(c1cccc(O)c1)C(CC)c1cccc(O)c1` (stereo not given): 78.7%. For the molecule `CNc1ccc(N)cc1`, the growth is 103%. In the case of `S=C(NCCNC(=S)[S][Sn]([c]1ccccc1)([c]1ccccc1)[c]1ccccc1)[S][Sn]([c]1ccccc1)([c]1ccccc1)[c]1ccccc1`, the growth was -68.6% (active). Consider `CN(C)c1ccc(C(=C2C=CC(=[N+](C)C)C=C2)c2ccc(N(C)C)cc2)cc1` (tested in a mixture with another compound), for which the growth was -49% (active). For `CN(C)c1ccc(N=Nc2cccc3ccccc23)cc1`, the growth was 84.3%. With `O=C(/C=C/C=C/c1ccccc1)c1ccco1`, the growth is 92.2%. `CNC(=O)N/N=C/c1ccc([N+](=O)[O-])o1`: the growth is 101%. With `Oc1c(Br)cc(Cl)cc1C(c1cc(Cl)cc(Br)c1O)C(Cl)(Cl)Cl`, the growth was 5.88% (active). For `CCOC(=O)c1c(C)[nH]c(CO)c1C`, the growth is 99.1%.

Staying with this test, now noted: 100 µM.
Turning to `O=C(Nc1cccc(Br)c1)Oc1cccc2cccnc12`, the growth is -21% (active).
